Here are results for 195 variants from a collection of fitness landscapes (doi:10.1126/science.1257360).

Over roughly 140,000 sequences, “enrichment ratio after two sorts for PhoP signalling” has its median near 0; the highest 2% begin near 11. Many of the other results were omitted from the sample, so the highest values are more common in it than they were.

B1: PhoQ; a variant is named by its letters at X, in order, P23837 (parent)
chain: MKKLLRLFFPLSLRVRFLLATAAVVLVLSLAYGMVALIGYSVSFDKTTFRLLRGESNLFYTLAKWENNKLHVELPENIDKQSPTMTLIYDENGQLLWAQRDVPWLMKMIQPDWLKSNGFHEIEADVNDTSLLLSGDHSIQQQLQEVREDDDDAEMTHSVAVNVYPATSRMPKLTIVVVDTIPVELKSSYMVWSWFIYVLSANLLLVIPLLWVAAWWSLRPIEALAKEVRELEEHNRELLNPATTRELTSLVRNLNRLLKSERERYDKYRTTLTDLTHSLKTPLXXLQXXLRSLRSEKMSVSDAEPVMLEQISRISQQIGYYLHRASMRGGTLLSRELHPVAPLLDNLTSALNKVYQRKGVNISLDISPEISFVGEQNDFVEVMGNVLDNACKYCLEFVEISARQTDEHLYIVVEDDGPGIPLSKREVIFDRGQRVDTLRPGQGVGLAVAREITEQYEGKIVAGESMLGGARMEVIFGRQHSAPKDE

The variants in the experiment derive from B1. The experiment can be described thus: enrichment ratio after two sorts for PhoP signalling (ratio (wild type AVST 3.29)); higher = more functional. The settings on record: with PhoP (E. coli).
Take AGIC: the enrichment ratio is 3.1. Then RPIA, with at most 0.25. TYVT: the enrichment ratio is at most 0.25.

AHFF: the enrichment ratio is at most 0.25. Then HDNT, with at most 0.25; and WSHN, with at most 0.25; and PSPA, with at most 0.25. For LQDQ, the enrichment ratio was at most 0.25. Then WDVC, with at most 0.25. Then DEVE, with at most 0.25; and MMAV, with 5.57; and QQVK, with at most 0.25. Then QPWV, with at most 0.25; and TSAV, with 16.5. QGMV: the enrichment ratio was 23.6.

Take QSWV: the enrichment ratio stood at 22.9. With QRWV, the enrichment ratio is at most 0.25. As to QGMS, the enrichment ratio was at most 0.25. Then QGIV, with at most 0.25; and QQWV, with 11.8. For the variant QLWV, the enrichment ratio was at most 0.25. For the variant KSAV, the enrichment ratio is at most 0.25. Consider IYAV, for which the enrichment ratio was at most 0.25.

For the variant IMHI, the enrichment ratio is at most 0.25. For the variant VVLM, the enrichment ratio worked out at 3.83. For DISV, the enrichment ratio is at most 0.25.

Take ASKR: the enrichment ratio is at most 0.25.

With NKAS, the enrichment ratio was at most 0.25. Consider ETLP, for which the enrichment ratio was at most 0.25. For the variant QAKK, the enrichment ratio was at most 0.25.

Consider YNYA, for which the enrichment ratio was at most 0.25. With WNDE, the enrichment ratio was at most 0.25. Then QGMW, with at most 0.25. Then QGMI, with 19.9. As for QAYV, the enrichment ratio was found to be 12.6.

In the case of KAYV, the enrichment ratio was at most 0.25.

On to FFMI, for which the enrichment ratio is at most 0.25. Then QAYI, with 8.06. Then WHSE, with at most 0.25; and PFWH, with at most 0.25.

For WKDV, the enrichment ratio was at most 0.25. Then GTCK, with at most 0.25. Then GNHF, with at most 0.25; and GTCA, with at most 0.25. As to GNNT, the enrichment ratio is at most 0.25.

On to GNLA, for which the enrichment ratio came out at 7.72. Take GNYI: the enrichment ratio was at most 0.25.

On to GNCI, for which the enrichment ratio is 14.4. For the variant GTCI, the enrichment ratio stood at 11.7. Then GNLT, with 16.5; and DCAI, with at most 0.25; and WVLT, with at most 0.25. Turning to WFHM, the enrichment ratio was at most 0.25. Consider TILT, for which the enrichment ratio worked out at 2.41. Then RNAL, with at most 0.25; and MLVQ, with at most 0.25. VEVV: the enrichment ratio came to 2.45.

As for YEIT, the enrichment ratio was at most 0.25.

Turning to KFTH, the enrichment ratio was at most 0.25. Then FGCC, with 13.2; and AGCC, with 16.1. On to SGFH, for which the enrichment ratio is at most 0.25.

As to NGCC, the enrichment ratio is at most 0.25. With AICC, the enrichment ratio was determined as 5.26.

In the case of HGCC, the enrichment ratio was at most 0.25. Consider FGCH, for which the enrichment ratio is at most 0.25.

As to SGCC, the enrichment ratio came to 14.2.

As to QGCC, the enrichment ratio was at most 0.25. Take TGCC: the enrichment ratio was determined as 21.5. With GGCC, the enrichment ratio is 1.09. Turning to SGCH, the enrichment ratio is 8.61. EIKT: the enrichment ratio was at most 0.25. Then ELGV, with at most 0.25. In the case of GQWY, the enrichment ratio was at most 0.25. In the case of AMER, the enrichment ratio was at most 0.25. For SFYL, the enrichment ratio is at most 0.25. As to SREH, the enrichment ratio is at most 0.25. Then GSFE, with at most 0.25; and CYLP, with at most 0.25. Then TDCC, with 12.6; and FDCC, with at most 0.25; and LTCC, with at most 0.25. Then FVLE, with at most 0.25; and KTTE, with at most 0.25. PKGP: the enrichment ratio came to 4.39. For the variant KCLF, the enrichment ratio is at most 0.25. For the variant FQLF, the enrichment ratio stood at 6.28. With AQLF, the enrichment ratio was 15.8. Regarding AKLF, the enrichment ratio worked out at 7.81.

With KYLF, the enrichment ratio was at most 0.25. In the case of SPLF, the enrichment ratio was at most 0.25.

In the case of GCLF, the enrichment ratio is 13.2. STLF: the enrichment ratio came out at 14.6.

As for QCLF, the enrichment ratio was at most 0.25.

Take TKLF: the enrichment ratio was 18.

As to ADLF, the enrichment ratio was at most 0.25. With HKLF, the enrichment ratio is at most 0.25.

As for LCCL, the enrichment ratio is at most 0.25. Then GKCT, with at most 0.25. Then RRGY, with at most 0.25.

For FMSK, the enrichment ratio is at most 0.25.

On to GTLF, for which the enrichment ratio is 11.4. Then DPLF, with at most 0.25. Then AILF, with 2.9. In the case of EQLF, the enrichment ratio was at most 0.25. Then ATLF, with 13.9; and SELF, with 13.1; and SLLF, with 0.885. Then GYLF, with at most 0.25. For YTLF, the enrichment ratio is 6.76. Take SRLF: the enrichment ratio is at most 0.25. Then TTLF, with 4.92; and SQLF, with 12.6; and YMKT, with at most 0.25. Take QAAW: the enrichment ratio was at most 0.25. On to WQED, for which the enrichment ratio was at most 0.25. Then NQDM, with at most 0.25; and IYQN, with at most 0.25; and DQIN, with at most 0.25. In the case of HPPT, the enrichment ratio is at most 0.25. DIGD: the enrichment ratio was at most 0.25.

For the variant KYSK, the enrichment ratio was at most 0.25. SQMS: the enrichment ratio stood at 17.9. Then SIMK, with 28.9; and KYTR, with at most 0.25.

In the case of SQMK, the enrichment ratio is at most 0.25. Then STMK, with 9.3; and SITR, with 11.4. Then SISK, with 12.1; and SISR, with 6.33; and SIGR, with 1.85. As for NQMS, the enrichment ratio was at most 0.25. Consider EQMS, for which the enrichment ratio was at most 0.25. With DTPY, the enrichment ratio was at most 0.25. For IRAT, the enrichment ratio is at most 0.25.

With KYIW, the enrichment ratio was at most 0.25. Then VAVA, with at most 0.25. Then AHMQ, with at most 0.25; and IGMY, with at most 0.25; and KQNT, with at most 0.25.

As for QIGW, the enrichment ratio is at most 0.25. As to KYLA, the enrichment ratio is at most 0.25. On to SITS, for which the enrichment ratio was found to be 11.6.

Regarding SFTI, the enrichment ratio is at most 0.25. Take SITA: the enrichment ratio came to 20. Regarding SIDW, the enrichment ratio is at most 0.25. For SILA, the enrichment ratio was found to be 16.9.

As for KYTS, the enrichment ratio is at most 0.25. Then SIGD, with 7.24; and KYTA, with at most 0.25; and SQTA, with 0.808.

For SQTI, the enrichment ratio was 13.3. Then SIFA, with at most 0.25; and AKHI, with at most 0.25. Turning to WPAY, the enrichment ratio is at most 0.25. GVTN: the enrichment ratio was at most 0.25.

For the variant NYMC, the enrichment ratio was at most 0.25. For ICGD, the enrichment ratio is at most 0.25.

In the case of LGEW, the enrichment ratio is at most 0.25.

SQAN: the enrichment ratio turned out to be 6.83. Regarding EDDL, the enrichment ratio is at most 0.25. With SISA, the enrichment ratio amounted to 11.9.

In the case of SQTS, the enrichment ratio was determined as 11.8. Then SIKQ, with at most 0.25; and KYMS, with at most 0.25. Consider SIMS, for which the enrichment ratio was 12.1. KYSA: the enrichment ratio was at most 0.25. As to SIYI, the enrichment ratio is at most 0.25. Take SSTI: the enrichment ratio was 13.8. With SSWI, the enrichment ratio came out at 2.38. As for FQTS, the enrichment ratio is at most 0.25. Then KSTS, with at most 0.25; and SSLY, with 8.15. Then DYKN, with at most 0.25. On to KNRG, for which the enrichment ratio is at most 0.25. Turning to IQKG, the enrichment ratio was at most 0.25. Then SNAN, with 6.54; and EFAY, with at most 0.25.

For KYAK, the enrichment ratio is at most 0.25.

For SILY, the enrichment ratio is at most 0.25. As to IQTC, the enrichment ratio was at most 0.25.

In the case of KYWD, the enrichment ratio was at most 0.25.

With NQTC, the enrichment ratio is at most 0.25. Then WIAK, with at most 0.25; and SPWD, with at most 0.25. Then SIAK, with 11.2; and SIWD, with 14; and KYTI, with at most 0.25.

On to SQTC, for which the enrichment ratio was 20.9. In the case of SITI, the enrichment ratio is 19.7. Then ELMG, with at most 0.25; and HETM, with at most 0.25; and NFED, with at most 0.25. Then DCAY, with at most 0.25; and KYSH, with at most 0.25.
